Reference: PubChem BioAssay (NCATS)
Records with an inconclusive call do not appear. The call rests on the fitted dose curve; in most records, active means well fitted activation curve with a large enough effect in the main read-out, with a control signal flat (not every such curve was filed as active); inconclusive means small, poorly fitted or top-dose-only effect, or effect the other way, or a change in a side signal; inactive means flat fitted curve, though single readings scatter.

These compounds were tested against 3',5'-cyclic-AMP phosphodiesterase 4B (Homo sapiens) (UniProt Q07343) (assay: qHTS Assay for Inhibitors of PDE-IV (AID 607; further: % of control where 0% means no effect)). Details: HEK293 ACTOne CNG channel cells, membrane potential fluorescence; series mostly up to 22.9 µM; activation (PDE inhibition): at the top concentration.
Chain of 3',5'-cyclic-AMP phosphodiesterase 4B (Homo sapiens) (Q07343 whole entry, looked up): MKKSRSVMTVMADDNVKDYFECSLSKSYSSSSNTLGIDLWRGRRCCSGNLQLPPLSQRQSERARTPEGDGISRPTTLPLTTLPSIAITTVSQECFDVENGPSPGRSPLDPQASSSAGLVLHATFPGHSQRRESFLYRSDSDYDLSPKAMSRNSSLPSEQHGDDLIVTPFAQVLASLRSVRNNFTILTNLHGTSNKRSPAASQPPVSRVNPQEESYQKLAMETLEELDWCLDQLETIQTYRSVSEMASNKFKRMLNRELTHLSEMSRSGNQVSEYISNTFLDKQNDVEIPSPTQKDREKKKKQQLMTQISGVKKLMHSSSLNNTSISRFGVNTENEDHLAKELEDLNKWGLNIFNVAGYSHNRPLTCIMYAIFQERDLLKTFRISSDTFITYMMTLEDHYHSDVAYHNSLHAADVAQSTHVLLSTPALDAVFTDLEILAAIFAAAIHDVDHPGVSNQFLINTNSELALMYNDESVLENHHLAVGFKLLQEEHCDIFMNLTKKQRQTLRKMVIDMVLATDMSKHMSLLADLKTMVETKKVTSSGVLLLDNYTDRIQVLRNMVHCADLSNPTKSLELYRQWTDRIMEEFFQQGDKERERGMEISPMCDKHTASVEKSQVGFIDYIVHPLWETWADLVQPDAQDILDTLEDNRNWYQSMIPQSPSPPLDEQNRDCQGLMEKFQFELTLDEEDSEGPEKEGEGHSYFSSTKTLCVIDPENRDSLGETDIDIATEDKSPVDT
Method in brief: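 Cell-based read-out of cAMP via a modified cyclic nucleotide-gated channel and membrane potential dye (535/590 nm) in HEK293 cells expressing PDE4 endogenously. Compounds tested up to 22.9 uM final; 100 uM RO 20-1724 reference.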

Activation (PDE inhibition), inactive:
CC(C)C[C@@H](CC(=O)N[C@@H](CCC(=O)O)CC(=O)O)NC(=O)[C@@H]1CCCC[C@H]1NC(=O)C[C@@H](NC(=O)C[C@H](Cc1ccccc1)NC(=O)[C@@H]1CCCC[C@H]1N)C(C)C -32.4%
CC(C)C[C@@H](CC(=O)N[C@@H](CCCN)CC(=O)N[C@@H]1CCCC[C@H]1C(=O)N[C@H](CC(=O)N[C@@H](CCC(=O)O)CC(=O)O)Cc1c[nH]c2ccccc12)NC(=O)[C@@H]1CNCC[C@H]1N 8.31%
CC(C)[C@@H](CC(=O)N[C@@H]1CCCC[C@H]1C(=O)N[C@H](CC(=O)N[C@@H](CCC(=O)O)CC(=O)O)Cc1c[nH]c2ccccc12)NC(=O)C[C@H](CO)NC(=O)[C@@H]1CNCC[C@H]1N 14.8%
NCCC[C@@H](CC(=O)N[C@@H]1CCCC[C@H]1C(=O)N[C@H](CC(=O)N[C@@H](CCC(=O)O)CC(=O)O)Cc1c[nH]c2ccccc12)NC(=O)C[C@H](Cc1c[nH]c2ccccc12)NC(=O)[C@@H]1CCCC[C@H]1N 5.19%
CC(C)[C@@H](CC(=O)N[C@@H]1CCCC[C@H]1C(=O)N[C@H](CC(=O)N[C@@H](CCC(=O)O)CC(=O)O)Cc1c[nH]c2ccccc12)NC(=O)C[C@H](Cc1ccccc1)NC(=O)[C@@H]1CCCC[C@H]1N -9.13%
CC(C)C[C@@H](CC(=O)N[C@H](CC(=O)N[C@@H]1CCCC[C@H]1C(=O)N[C@H](CC(=O)N[C@@H](CCC(=O)O)CC(=O)O)Cc1c[nH]c2ccccc12)C(C)C)NC(=O)[C@@H]1CNCC[C@H]1N 3.49%
CC(C)[C@@H](CC(=O)N[C@@H]1CCCC[C@H]1C(=O)N[C@H](CC(=O)N[C@@H](CCC(=O)O)CC(=O)O)Cc1c[nH]c2ccccc12)NC(=O)C[C@H](Cc1c[nH]c2ccccc12)NC(=O)[C@@H]1CNCC[C@H]1N 10.9%
CC(C)C[C@@H](CC(=O)N[C@@H](CCCN)CC(=O)N[C@@H]1CCCC[C@H]1C(=O)N[C@H](CC(=O)N[C@@H](CCC(=O)O)CC(=O)O)Cc1ccccc1)NC(=O)[C@@H]1CNCC[C@H]1N 14.3%
CC(C)[C@@H](CC(=O)N[C@@H]1CCNC[C@H]1C(=O)N[C@H](CC(=O)N[C@@H](CCC(=O)O)CC(=O)O)Cc1c[nH]c2ccccc12)NC(=O)C[C@H](CO)NC(=O)[C@@H]1CNCC[C@H]1N 11.7%
CC(C)C[C@@H](CC(=O)N[C@H](CC(=O)N[C@@H]1CCNC[C@H]1C(=O)N[C@H](CC(=O)N[C@@H](CCC(=O)O)CC(=O)O)Cc1c[nH]c2ccccc12)C(C)C)NC(=O)[C@@H]1CNCC[C@H]1N 10.1%
NCCC[C@@H](CC(=O)N[C@@H]1CCCC[C@H]1C(=O)N[C@H](CC(=O)N[C@@H](CCC(=O)O)CC(=O)O)Cc1c[nH]c2ccccc12)NC(=O)C[C@H](Cc1ccccc1)NC(=O)[C@@H]1CNCC[C@H]1N -8.37%
CC(C)C[C@@H](CC(=O)N[C@@H](CCCN)CC(=O)N[C@@H]1CCNC[C@H]1C(=O)N[C@H](CC(=O)N[C@@H](CCC(=O)O)CC(=O)O)Cc1c[nH]c2ccccc12)NC(=O)[C@@H]1CNCC[C@H]1N 5.08%
NCCC[C@@H](CC(=O)N[C@@H]1CCNC[C@H]1C(=O)N[C@H](CC(=O)N[C@@H](CCC(=O)O)CC(=O)O)Cc1c[nH]c2ccccc12)NC(=O)C[C@H](Cc1c[nH]c2ccccc12)NC(=O)[C@@H]1CNCC[C@H]1N -1.06%
NCCC[C@@H](CC(=O)N[C@@H]1CCNC[C@H]1C(=O)N[C@H](CC(=O)N[C@@H](CCC(=O)O)CC(=O)O)Cc1c[nH]c2ccccc12)NC(=O)C[C@H](Cc1ccccc1)NC(=O)[C@@H]1CNCC[C@H]1N -6.89%
NCCC[C@@H](CC(=O)N[C@@H]1CCNC[C@H]1C(=O)N[C@H](CC(=O)N[C@@H](CCC(=O)O)CC(=O)O)Cc1c[nH]c2ccccc12)NC(=O)C[C@H](CO)NC(=O)[C@@H]1CNCC[C@H]1N 0.469%
CC(C)[C@@H](CC(=O)N[C@@H]1CCCC[C@H]1C(=O)N[C@H](CC(=O)N[C@@H](CCC(=O)O)CC(=O)O)Cc1ccccc1)NC(=O)C[C@H](CO)NC(=O)[C@@H]1CNCC[C@H]1N 5.97%
CC(C)C[C@@H](CC(=O)N[C@@H](CCC(=O)O)CC(=O)O)NC(=O)[C@@H]1CNCC[C@H]1NC(=O)C[C@@H](NC(=O)C[C@H](Cc1c[nH]c2ccccc12)NC(=O)[C@@H]1CCCC[C@H]1N)C(C)C -4.29%
